Measured values from PubChem BioAssay (NCI).
Where “and” joins values, the source holds several entries; their conditions need not be identical. Identical values can stand only once. This is part of a sample that, as a whole, favours compounds with a hit. Of some 83,000 tested, about 20% had one in any assay.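 Assay: single dose, 48 h. Readout: percent growth (0 = no net growth; negative = cell death). Active: <10.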 Calls of active or inactive are those of the source.

Key:
Test in all cases: NCI-60 one-dose screen, 48 h (100 = growth as untreated, 0 = no growth, -100 = all killed)
Conditions in all cases: 10 µM unless noted
SK-MEL-2 melanoma = test system: SK-MEL-2 melanoma
EKVX NSCLC = test system: EKVX NSCLC
SN12C renal = test system: SN12C renal
UO-31 renal = test system: UO-31 renal
TK-10 renal = test system: TK-10 renal
ACHN renal = test system: ACHN renal
CAKI-1 renal = test system: CAKI-1 renal
A498 renal = test system: A498 renal
CCRF-CEM leukemia = test system: CCRF-CEM leukemia
MOLT-4 leukemia = test system: MOLT-4 leukemia

Structure (SMILES)	growth (SK-MEL-2 melanoma)	growth (EKVX NSCLC)	growth (SN12C renal)	growth (UO-31 renal)	growth (TK-10 renal)	growth (ACHN renal)	growth (CAKI-1 renal)	growth (A498 renal)	growth (CCRF-CEM leukemia)	growth (MOLT-4 leukemia)
N#C/C(=C/c1ccc(Cl)cc1)c1nnc(NC(=O)c2ccc(-n3c(=O)[nH]c4ccccc4c3=O)cc2)s1	91.6% (inactive)	86% (inactive)	61.1% (inactive)	77.8% (inactive)	114% (inactive)	84.3% (inactive)	95.5% (inactive)	116% (inactive)	97.9% (inactive)	94.9% (inactive)
COc1c2c(c(Br)c3c1C(CCc1ccccc1)N(C)CC3)OCO2 (stereo not given)	68.6% (inactive)	36.3% (inactive)	35% (inactive)	35.9% (inactive)	70.9% (inactive)	30.3% (inactive)	36% (inactive)	82% (inactive)	30.1% (inactive)	25.3% (inactive)
CN(C)c1nc(NCCNS(=O)(=O)c2ccc(C(=O)/C=C/c3ccc(F)cc3)cc2)nc(N2CCOCC2)n1	62.2% (inactive)	59% (inactive)	64.3% (inactive)	60.1% (inactive)	72.2% (inactive)	78.6% (inactive)	57.3% (inactive)	86.5% (inactive)	22.5% (inactive)	-6.53% (active)
COc1ccc2ccccc2c1/C=C1\SC(=Nc2ccc(O)cc2)NC1=O	27.1% (inactive)	15.8% (inactive)	6.03% (active)	17.7% (inactive)	36.9% (inactive)	17% (inactive)	9.94% (active)	93.5% (inactive)	2.89% (active)	9.45% (active)
Oc1ccc(Cl)c(Nc2nc(SCCN3CCOCC3)nc3c2cnn3CC(Cl)c2ccc(Br)cc2)c1 (stereo not given)	20.6% (inactive)	37% (inactive)	35% (inactive)	14% (inactive)	36.1% (inactive)	12.9% (inactive)	21.2% (inactive)	63.4% (inactive)	3.42% (active)	-24% (active)
O=C(Cc1c(-c2cccc([N+](=O)[O-])c2)n(-c2ncnc3c2c(-c2ccccc2)c(-c2ccccc2)n3Cc2ccccc2)[nH]c1=O)c1ccc(Cl)c(Cl)c1	1.5% (active)	11.1% (inactive)	38.5% (inactive)	39.8% (inactive)	59% (inactive)	40.4% (inactive)	21.1% (inactive)	70.3% (inactive)	51.3% (inactive)	41.9% (inactive)
N#CC1=C(c2cccs2)Nc2c(c(-c3ccccc3)nn2-c2ccccc2)C12C(=O)Nc1ccc(Br)cc12 (stereo not given)	-17.2% (active)	7.42% (active)	-13.7% (active)	6.38% (active)	12.1% (inactive)	-11% (active)	9.64% (active)	-10.8% (active)	1.86% (active)	-3.33% (active)
COc1ccc2[nH]c(=O)cc(-n3ncc(C(=O)/C=C/c4cc(OC)c(OC)c(OC)c4)c3C)c2c1	-28.3% (active)	11% (inactive)	7.21% (active)	-36.2% (active)	40.9% (inactive)	-14.9% (active)	14.6% (inactive)	0.493% (active)	-20.4% (active)	-7.45% (active)
CCc1ccccc1NC(=O)N/C(N)=N/c1nc2ccccc2s1	10.6% (inactive)	27.6% (inactive)	0.486% (active)	34.7% (inactive)	19.8% (inactive)	1.6% (active)	4.86% (active)	60.3% (inactive)	4.47% (active)	6.27% (active)
O=C(Cn1c(/C=C/c2ccc([N+](=O)[O-])cc2)nc2ccccc2c1=O)Nc1ccccc1	74.7% (inactive)	79.9% (inactive)	61.6% (inactive)	90.4% (inactive)	95.3% (inactive)	47.8% (inactive)	57.3% (inactive)	143% (inactive)	101% (inactive)	107% (inactive)
O=C(CSc1nc2sc3c(c2c(=O)n1-c1ccc(Cl)cc1)CCCC3)NNC(=O)c1ccc(Br)cc1	99.1% (inactive)	60.9% (inactive)	46% (inactive)	62.3% (inactive)	139% (inactive)	91.2% (inactive)	71.4% (inactive)	127% (inactive)	61.2% (inactive)	73.2% (inactive)
Nc1nnc(-c2cncc(Br)c2)c(-c2c[nH]c3ccc(Cl)cc23)n1	111% (inactive)	78.4% (inactive)	83.2% (inactive)	41.4% (inactive)	111% (inactive)	66.1% (inactive)	59.1% (inactive)	112% (inactive)	52.9% (inactive)	54.4% (inactive)
Cc1cc(C(NC(=O)CCCCCNc2cccc3c2C(=O)N(C2CCC(=O)CC2=O)C3=O)c2cccc(N(C)C)c2)c(O)c2ncccc12 (stereo not given)	-1.61% (active)	7.79% (active)	10.2% (inactive)	8.84% (active)	42.4% (inactive)	14.7% (inactive)	19.4% (inactive)	26.9% (inactive)	-19.4% (active)	-0.125% (active)
COc1ccc(N=Nc2c(N)nn3c(N)c(C#N)c(-c4ccc(F)cc4)nc23)cc1	110% (inactive)	72.6% (inactive)	61.3% (inactive)	50.6% (inactive)	66.7% (inactive)	53.5% (inactive)	58.6% (inactive)	155% (inactive)	86.7% (inactive)	77.6% (inactive)
COc1ccc(NC(=O)Nc2nc3ccc([N+](=O)[O-])cc3s2)cc1	33.4% (inactive)	9.23% (active)	9.66% (active)	-5.06% (active)	29.7% (inactive)	10.8% (inactive)	13.9% (inactive)	21.8% (inactive)	11.2% (inactive)	8.05% (active)
CC(=O)Nc1cccc(-n2c(COc3ccc(I)cc3)nc3ccccc32)c1	82.8% (inactive) and 118% (inactive)	86% (inactive) and 102% (inactive)	95.7% (inactive) and 111% (inactive)	-67.3% (active) and 90% (inactive)	102% (inactive) and 104% (inactive)	-78.2% (active) and 116% (inactive)	56.7% (inactive) and 105% (inactive)	114% (inactive) and 136% (inactive)	90.4% (inactive) and 96.2% (inactive)	83.6% (inactive) and 102% (inactive)
O=C(Cn1c(-c2ccccc2)nc2ccccc21)N=Nc1c(O)[nH]c2ccc(Br)cc12	-8.9% (active)	-23.3% (active)	1.91% (active)	-47.5% (active)	-17.5% (active)	-80% (active)	-8.86% (active)	-38.1% (active)	32.5% (inactive)	20.8% (inactive)
CCCSc1nnc(-c2sc3nc4ccccc4n3c2C)o1	105% (inactive)	103% (inactive)	105% (inactive)	82.3% (inactive)	124% (inactive)	104% (inactive)	104% (inactive)	110% (inactive)	107% (inactive)	92.3% (inactive)
Cc1cn(-c2cc(NC(=O)c3ccc(C)c(-n4cc(-c5cnc6cccnn56)nn4)c3)cc(C(F)(F)F)c2)cn1	64.9% (inactive)	98.9% (inactive)	85.9% (inactive)	58.2% (inactive)	111% (inactive)	85.7% (inactive)	94.7% (inactive)	185% (inactive)	54.6% (inactive)	38.9% (inactive)
Cc1nc2sccn2c1-c1nnc(SCC(C)C)o1	92.1% (inactive)	74.5% (inactive)	88.4% (inactive)	67.7% (inactive)	127% (inactive)	87.8% (inactive)	76.7% (inactive)	98.5% (inactive)	51.6% (inactive)	84.1% (inactive)
O=C1Nc2ccccc2/C1=C/C(=O)c1cc2ccccc2oc1=O	99.5% (inactive)	89.6% (inactive)	99.3% (inactive)	45.8% (inactive)	102% (inactive)	-47.6% (active)	75.5% (inactive)	223% (inactive)	54.7% (inactive)	41% (inactive)
O=C(CSc1nc2sc3c(c2c(=O)n1-c1ccc(Cl)cc1)CCCC3)NNC(=O)c1ccc(F)cc1	104% (inactive)	63.3% (inactive)	40.1% (inactive)	56% (inactive)	163% (inactive)	85.6% (inactive)	73.1% (inactive)	121% (inactive)	73.6% (inactive)	81.3% (inactive)
CCCN(CCC)S(=O)(=O)c1ccc(C(=O)O)cc1.CCCN(CCC)S(=O)(=O)c1ccc(C(=O)O)cc1.[Cl][Pt+2][Cl].[NH2-].[NH2-]	-31.6% (active)	44.8% (inactive)	12.4% (inactive)	98.4% (inactive)	109% (inactive)	13.4% (inactive)	32.4% (inactive)	91.5% (inactive)	50.4% (inactive)	-2.08% (active)
COc1ccc(-c2nnc3c(/C=C/c4ccc(Br)cc4)nc4ccccc4n23)cc1	92.9% (inactive)	54% (inactive)	-22.7% (active)	41.1% (inactive)	99.4% (inactive)	23% (inactive)	27.8% (inactive)	92.6% (inactive)	8.22% (active)	1.9% (active)
